From PubChem BioAssay AID651571 (The Scripps Research Institute Molecular Screening Center, 2012) come the findings set out here.

A word on the inhibition: it is the percentage by which the read-out fell short of the control.

SMILES strings stand for the structures. Out of some 1,500 compounds screened, about 1,300 (87%) were called active. No stated cut-off is given here; in the data, active means inhibition above about 9%; inactive means the rest. The set was probably picked from earlier hits. Not all results are given here.

This test in a line: binders of anti-gp120 antibody PG9, confirmation, biochemical, TR-FRET (AID 651571). To be noted: TR-FRET PG9 antibody binding, at 6.7 µM, active compounds read high.
`N#CC1=C(N)Oc2c(c(=O)oc3ccccc23)C1c1ccccc1OC(=O)c1cccs1` (configuration not stated): the inhibition was 20.4% (active).

On to `CCN(CC)C(=O)c1ccc(NC(=O)c2sccc2-c2ccccc2)cc1`, for which the inhibition was 16.6% (active).
